High-throughput results as filed in PubChem BioAssay.
Compounds with a hit are over-represented: about 0.81% of the library has one in this group of screens.
SRC2 inh: inhibits human steroid receptor coactivator 2 | Q15596 | HEK293 GAL4-SRC2 luciferase reporter, luminescence | inhibition, % at 9 µM | actives 0.17% (n = 370,000) | AID 651957;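 active = inhibition above the mean inhibition of all tested compounds plus 3 SD, set per campaign, cut at about 52% in these data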;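 also: 0% = DMSO treated cells and 100% = cells given Gossypol at 36 µM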
NCOA1 inh: inhibits human SRC1 coactivator | actives 0.12% (n = 360,000) | HEK293 GAL4-SRC1 luciferase reporter, luminescence | inhibition, % at 3.6 µM | Q15788;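 active = inhibition above the campaign mean plus 3 SD, with each screening campaign given its own cutoff, cut at about 60% in these data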;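 also: 0% = DMSO treated cells and 100% = gossypol at 36 µM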
NR2F2 inh: inhibitors of human COUP-TFII (NR2F2) | P24468 | HEK293T NGFI-A luciferase reporter, luminescence | inhibition, % at 8.6 µM | actives 0.7% (n = 370,000);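 active = inhibition above a per-plate cutoff, mean inhibition of test wells between control levels plus 3 SD, cut at about 38% in these data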;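 also: cells cotransfected with COUP-TFII expression vector driving the NGFI-A reporter; 0% = median of COUP-TF2 test wells and 100% = reporter-only cells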
NCOA3 inh: inhibits human SRC3 coactivator; Q9Y6Q9; HEK293 GAL4-SRC3 luciferase reporter, luminescence; inhibition, % at 3.6 µM; actives 0.17% (n = 360,000); AID 588352;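 active = inhibition above a per-campaign cutoff, the mean of all compounds plus 3 SD, cut at about 60% in these data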;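 also: 0% = DMSO-treated cells and 100% = gossypol-treated cells at 36 µM; higher means less SRC3-driven luciferase light from the GAL4 reporter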
NR5A2 inv ag: suppresses constitutive activity of human LRH-1 | O00482 | HEK293T StAR-luciferase reporter, LRH-1 transfected, 24 h | inhibition, % at 3.6 µM | actives 0.13% (n = 360,000) | AID 602396;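 active = inhibition above the mean inhibition of all tested compounds plus 3 SD, cut at about 73% in these data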;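 also: 0% = DMSO wells and 100% = reporter-only cells lacking LRH-1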
Numbers without * were called inactive; · = no result shown.

SMILES	SRC2 inh	NCOA1 inh	NR2F2 inh	NCOA3 inh	NR5A2 inv ag
COc1cccc2c1C(CO)N1C(C#N)C3CC(C(=O)O)C(C1C2)N3C (stereo not drawn)	54.9*	86.7*	4.2	85.7*	101.5*
CCN1CCN(C(=S)c2ccc(-c3ccccc3)cc2)CC1	70.7*	28.2	26.1	17.7	10.9
C/C(=N\Nc1ncnc2sc(C)c(C)c12)c1ccccn1	38.5	48.9	11.7	80.7*	-3.4
COC(=O)Nc1cc(C)nc2ccccc12	-9.7	4.8	-2.6	13.5	16.6
FC(F)(F)c1cc(C(F)(F)F)c2ccc(N3CCN(c4ccc(Cl)cc4)CC3)nc2n1	-8.8	-5.7	-14.7	-7.2	4.0
COC(=O)c1ccccc1NC1=C/C(=N\S(=O)(=O)c2cccs2)c2ccccc2C1=O	2.5	-12.6	15.6	-16.0	9.3
Cc1ccc(C(=O)Oc2cc(C)n(C)c(=O)c2)cc1	-12.8	-4.3	17.9	19.7	-8.7
COC(=O)c1ccc(-n2c(C)cc(C(=O)CSc3ccc(NC(C)=O)cc3)c2C)cc1	10.9	-11.4	23.7	21.7	8.3
C=CCSc1nc(C)c2cc(C)cc(C)c2n1	-24.9	-2.6	10.8	6.9	-9.0
CSCCC(=O)N1CCC(CCC(=O)NC2CC2)CC1	-19.5	-14.3	10.5	10.2	-15.8
CCOC(=O)C1=C(COC(=O)/C=C/c2cccc(OC)c2)NC(=O)NC1C (stereo not drawn)	-13.5	-13.0	0.6	-7.8	9.5
O=C(NCc1cccs1)c1nc2c(nnn2Cc2ccccc2Cl)c(=O)[nH]1	56.0*	42.5	65.0*	90.2*	101.1*
Cc1ccc2c(c1)N(Cc1ccncc1)C(=O)C(C)O2 (stereo not drawn)	2.4	11.7	9.6	3.5	-0.1
C#CC(=O)N(c1cccc(OC)c1)C(C(=O)NC1CCCC1)c1cccs1 (stereo not drawn)	-15.3	25.7	-9.1	59.3	81.3*
COc1ccc(N/C(N)=N/c2nc(C)cc(C)n2)cc1	23.1	-0.7	-5.0	8.3	15.8
c1ccc(-c2nc(-c3ccccn3)no2)cc1	19.6	-24.5	-2.4	-13.1	-91.5
COc1ccc(C(=O)CSc2nnc(-c3cccc(Cl)c3)n2Cc2ccco2)cc1	5.5	·	-5.5	·	·
Nc1nccc(-c2ccc(-n3cnc4ccccc43)cc2)n1	11.7	35.0	42.4*	38.8	2.5
COc1ccc(C(=O)N/N=C/c2cc(Br)ccc2O)cc1OC	18.2	34.1	-17.1	63.8*	20.1
O=S(=O)(c1ccc(N=C2NN=C(c3cc(F)ccc3F)CS2)cc1)N1CCOCC1	-8.6	-14.5	40.5*	23.4	5.3
COc1cccc(/C=N/NC(=O)c2c(C)nc3ccc(Br)cn23)c1O	·	78.3*	·	79.0*	99.1*
Clc1ccc(CSc2nnc(Cn3cnc4ccccc43)o2)cc1	16.3	1.1	62.8*	20.2	17.3
COC(=O)[C@]1(C)N[C@H](CN(C)C(=O)Nc2ccc(C(F)(F)F)cc2)[C@@H]2C(=O)N(C)C(=O)[C@@H]21	-7.8	-5.3	-4.0	-20.6	-6.0
CCOc1ccc(C(=O)C(CCC(CN(C)C)C(=O)c2ccc(OCC)cc2)CN(C)C)cc1 (stereo not drawn)	51.6	5.9	25.6	41.0	88.2*
Cc1cc(=O)n2nc(N3CCC(C(=O)N4CCN(c5ccccc5)CC4)CC3)sc2n1	-23.7	-12.8	-2.8	4.3	1.8
SMILES	SRC2 inh	NCOA1 inh	NR2F2 inh	NCOA3 inh	NR5A2 inv ag
COc1cccc(C(NC(C)=O)c2ccc3cccnc3c2O)c1 (stereo not drawn)	25.5	20.5	-11.3	26.0	76.4*
Cc1ccccc1N(C=O)c1ccccc1C	0.0	2.7	-0.7	-0.3	5.1
O=S(=O)(Nc1cc(Sc2cccc3cccnc23)c(O)c2ccccc12)c1ccccc1	94.9*	·	21.7	·	·
COc1ccc(C2NN=C(c3c[nH]c4ccccc34)C2O)cc1 (stereo not drawn)	-21.9	-15.3	-6.2	-33.4	-77.6
COc1cccc2c1C(=O)c1c(O)c3c(c(O)c1C2=O)C[C@@](O)(C(=O)CO)C[C@@H]3OC1CC(N)C(O)C(C)O1 (stereo partly drawn)	-273.5	47.0	-21.5	-14.3	78.1*
Cc1nnsc1C(=O)N/N=C/c1ccc2ccccc2c1O	18.5	81.5*	3.6	83.8*	-13.8
CC(C)(C)c1ccc(/C=C(\c2nc3ccccc3[nH]2)S(=O)(=O)c2ccccc2)cc1	·	-0.2	·	30.4	41.3
